Our source for the inhibition values is PubChem BioAssay AID1626 (SRMLSC, 2009).

Structures are written as SMILES. Hit rate of the full screen: of about 220,000 compounds, about 2,000 (0.91%) were called active. About 2% were inconclusive and are not listed. Not all results are given here. Measured potencies and affinities stand elsewhere. Values without a mark were called inactive. No stated cut-off is given here; in the data, inconclusive means inhibition above about 80% without an active follow-up result; inactive means below that; test concentration not stated here.

The assay in a line: M. tuberculosis H37Rv growth inhibitors, H37Rv strain (AID 1626).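 Further: bacteria incubated seven days before Alamar blue readout; 0% = bacteria only wells and 100% = bacteria with antibiotic wells.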 To be noted: stronger effect = higher value, concentration not given here.
The inhibition is the relative decrease from the control value, in per cent. In the case of `Cc1sc(NC(=O)C2CC(Cl)=CCC2C(=O)O)c(C#N)c1C` (stereo not drawn), the inhibition is -16.1%. As to `Cc1ccc(-c2nnn(CC(=O)N(c3ccc(F)cc3)C(C(=O)NC(C)(C)C)c3ccco3)n2)o1` (stereo not drawn), the inhibition was -0.26%. Regarding `Cc1onc(-c2c(Cl)cccc2Cl)c1C(=O)c1ccccc1`, the inhibition is -5.4%. As for `Cc1ccc(NC(NC(=O)c2cccs2)C(Cl)(Cl)Cl)cc1` (stereo not drawn), the figure is 21%.

In the case of `Cc1ccccc1NC(NC(=O)c1cccs1)C(Cl)(Cl)Cl` (stereo not drawn), the inhibition was -3.03%. In the case of `Nc1nc(SCC(=O)Nc2ccccc2)[nH]c(=O)c1NC(=O)c1cccs1`, the inhibition is -5.6%.

With `Cc1ccc2c(CC(=O)Nc3cccc(S(=O)(=O)N4CCOCC4)c3)coc2c1`, the inhibition was 5.42%. In the case of `CC(C)C(=O)NC(CC(=O)O)c1ccccc1` (stereo not drawn), the inhibition is -15.2%. Turning to `Cc1nnc(SCC(=O)N/N=C/c2cc(Cl)c(O)c(Cl)c2)s1`, the inhibition is -3.34%.

Regarding `Cc1cc(NC(=O)/C=C/c2ccccc2)no1`, the inhibition was -1.33%. For the molecule `COC(=O)c1cc(-c2ccccc2)on1`, the inhibition is 45%. Take `O=C(Nc1ccc(N2CCOCC2)c(Cl)c1)c1cccnc1Cl`: the inhibition was -3.3%. For `Cc1cccn2c(=O)c(C=NCCO)c(Nc3ccc(Cl)cc3)nc12`, the inhibition was 2.37%. As to `Cc1cc(=O)oc(C)c1C(=O)Nc1cccc2ccccc12`, the inhibition was 7.53%. Then `COc1ccccc1NC(=O)c1c(C)oc2c1CCCC2`, with -16.9%. Then `COc1cc(C(F)(F)F)nc(-c2ccccn2)n1`, with 6.27%; and `CN(C)c1cc(C(F)(F)F)nc(-c2ccccn2)n1`, with 3.02%. On to `O=C(O)CSc1cc(C(F)(F)F)nc(-c2ccccn2)n1`, for which the inhibition was -6.21%. Then `C#CCSc1cc(C(F)(F)F)nc(-c2ccccn2)n1`, with 5.1%; and `CCN(CC)c1cc(C(F)(F)F)nc(-c2ccccn2)n1`, with -2.81%.

For the molecule `FC(F)(F)c1cc(Oc2ccccc2)nc(-c2ccccn2)n1`, the inhibition was 12.1%.

Regarding `FC(F)C(F)(F)c1cc(-c2ccc(Cl)cc2)n[nH]1`, the inhibition was 12.2%.

Take `CNc1nnc(CSc2nc(C)cc(C)n2)s1`: the inhibition is -5.32%. Turning to `O=C(c1cccc(C(F)(F)F)c1)C1CCCN(C(=O)CCCn2cncn2)C1` (stereo not drawn), the inhibition is 4.12%. For `CN(CCCNC(=O)CSc1cc(=O)n(C)c2cc(Cl)ccc12)Cc1ccccc1`, the inhibition was 4.19%.

Take `COc1ccc(NC(=O)c2noc(C(C)C)c2[N+](=O)[O-])cc1`: the inhibition was -2.72%. On to `NS(=O)(=O)c1ccc(CNC(=S)NC2CC2)cc1`, for which the inhibition is -2.38%. With `CN(Cc1ccccc1)c1ccc(N2C(=O)CCC2=O)cc1[N+](=O)[O-]`, the inhibition was -1.08%.

As for `COc1ccccc1NS(=O)(=O)c1ccc(C(N)=O)cc1`, the inhibition was -0.48%. As for `Cc1ccc2c(c1)N(CC(=O)N1CCCCC1c1cccnc1)C(=O)CO2` (stereo not drawn), the figure is -4.68%; as for `CCO[C@@H]1OC(C(=O)NCc2nc3ccccc3[nH]2)=C[C@H](C(C)(C)C)[C@H]1CCCO`, -3%; as for `Cc1ccc2c3c(cccc13)-c1ccccc1C2=O`, 10.1%.

Turning to `O=C1C(=O)c2c(C(=O)c3ccccc3)coc2-c2ccccc21`, the inhibition is 4.79%. Then `C[C@H]1COC2=C1C(=O)C(=O)c1c2ccc2c1CCCC2(C)C`, with -2.33%; and `Cc1ccc(C(=O)c2coc3c2C(=O)C(=O)c2ccccc2-3)cc1`, with -2.44%; and `O=C(CN1CCC(n2nnc3cc(F)ccc32)CC1)NNC(=O)c1ccccc1`, with -6.09%. Consider `N#Cc1ccc(COC(=O)c2ccccn2)cc1`, for which the inhibition is 39%.

Take `COc1cccc(NC(=O)CSc2ncnc3c2cnn3Cc2ccccc2)c1`: the inhibition is -10.6%. As for `NC(=S)NNC(=O)c1ccccc1Cl`, the figure is -8.81%. As for `CC(C)(C)C(=O)Nc1nc(NC(=O)C(C)(C)C)nc(-c2ccccc2Cl)n1`, the figure is -0.83%.

Turning to `COc1ccc(Nc2ccc(N3C(=O)CCCC3=O)cc2[N+](=O)[O-])cc1OC`, the inhibition is -5.4%. For the molecule `CCN1/C(=C\C(C)=O)Sc2ccc(OC)cc21`, the inhibition was -5.41%.

Turning to `CC(=O)NCCNc1ccc([N+](=O)[O-])cn1`, the inhibition is -0.44%. Regarding `CCOC(=O)N/N=C/c1cn(CCCOc2ccccc2)c2ccccc12`, the inhibition was 8.89%. On to `C/C(=N/N1CCN(Cc2cccc3ccccc23)CC1)c1ccco1`, for which the inhibition is -5.28%. Turning to `c1ccc2c(c1)N1CCN=C1N2CCN1CCCCC1`, the inhibition was -2.04%.

For the molecule `c1ccc2c(c1)N1CCCN=C1N2CCN1CCCCC1`, the inhibition is 1.49%. As for `O=C(Nc1ccc2c(c1)OCO2)C1CCN(C(=O)c2cccs2)CC1`, the figure is 0.36%; as for `O=c1oc(-c2ccccc2)nc2c1cnn2-c1ccccc1`, 19.8%; as for `O=c1oc(-c2cccc(Cl)c2)nc2c1cnn2-c1ccccc1`, 22.1%. In the case of `N#C/C(=C\c1ccc(Cl)c([N+](=O)[O-])c1)c1ccccn1`, the inhibition is 6.45%. As to `CCOC(=O)c1c(NC(=O)CNCC(O)CO)sc(C)c1C` (stereo not drawn), the inhibition was 4.88%. For `O=C(Cn1cnc([N+](=O)[O-])n1)NC1CC1`, the inhibition was -0.97%. As to `Nc1nc(Cl)cc(Sc2ccc3ccccc3c2)n1`, the inhibition is 8.65%. `Nc1nc(Cl)cc(Sc2ccc(F)cc2)n1`: the inhibition was 4.27%. Consider `Cc1cc(NC(=O)CSc2nc(N)c(NC(=O)c3ccccc3)c(=O)[nH]2)no1`, for which the inhibition is -1.25%. On to `CCOC(=O)N1CCN(C/C(C)=C/c2ccccc2)CC1`, for which the inhibition is -4.4%. For the molecule `CCOC(=O)N1CCN(S(=O)(=O)/C=C/c2ccccc2)CC1`, the inhibition was -17.8%. For the molecule `CC(C)(C)NS(=O)(=O)c1ccc(CCC(=O)Nc2ccc3c(c2)OCCO3)cc1`, the inhibition is -4.02%. As for `COc1ccccc1S(=O)Cc1ccc(C(=O)O)o1` (stereo not drawn), the figure is -6.58%; as for `C[C@H]1c2cccc(O)c2C(O)=C2C(=O)[C@]3(O)C(O)=C(C(N)=O)C(=O)[C@@H](N(C)C)[C@@H]3[C@@H](O)[C@@H]21`, 63.7%.

In the case of `C=C1c2cccc(O)c2C(O)=C2C(=O)[C@]3(O)C(O)=C(C(N)=O)C(=O)[C@@H](N(C)C)[C@@H]3[C@@H](O)[C@H]12`, the inhibition is 1.79%.

Turning to `CN(C)[C@@H]1C(=O)C(C(N)=O)=C(O)[C@@]2(O)C(=O)C3=C(O)c4c(O)cccc4[C@@](C)(O)[C@H]3[C@H](O)[C@@H]12`, the inhibition is 11.9%. `CN(C)[C@@H]1C(=O)C(C(N)=O)=C(O)[C@@]2(O)C(=O)C3=C(O)c4c(O)cccc4[C@@](C)(O)[C@H]3C[C@@H]12`: the inhibition is -3.76%. On to `CCN(CC)c1nc2ccccc2[nH]c1=O`, for which the inhibition was -5.3%. For `COc1ccc(C(=O)N/N=C/c2sc(=O)n(Cc3cccc(C(=O)O)c3)c2Cl)cc1`, the inhibition is -6.32%. Turning to `O=C(NCc1cccc(Br)c1)C1CC(c2ccc(C(F)(F)F)cc2)=NO1` (stereo not drawn), the inhibition was 18.7%.

As to `O=C(O)c1cccc(N2C(=O)/C(=C/c3ccc([N+](=O)[O-])cc3)C=C2c2ccccc2)c1`, the inhibition was 1.03%. As for `O=C1/C(=C/c2ccc([N+](=O)[O-])cc2)C=C(c2ccccc2)N1c1ccccc1`, the inhibition is -2.05%. Consider `COCCCNC(=O)c1ccc(CS(=O)(=O)c2ccc(Br)cc2)o1`, for which the inhibition was -8.42%. On to `Cc1nc(CNC(=O)CC2C(=O)NCCN2Cc2cccc(Oc3ccccc3)c2)cs1` (stereo not drawn), for which the inhibition was -3.5%.

On to `COc1cc2c(cc1OC)C(C)N(C(C)=O)CC2` (stereo not drawn), for which the inhibition was -6.23%. As to `COC(=O)c1sccc1NC(=O)c1sccc1C`, the inhibition was 0.49%. For `CCCCOc1ccc(C(=O)Nc2ccc(N3CCN(C)CC3)cc2)cc1`, the inhibition is 16.1%. Then `Cc1cc(C)c(NC(=O)c2cn3c4c(c(N5CCN(C)CC5)c(F)cc4c2=O)OCC3C)c(C)c1` (stereo not drawn), with 9.11%; and `COc1ccc(CCC(=O)Nc2cccc(Cl)c2)cc1`, with 10.2%; and `Cc1nc2c(C)cccc2cc1C(=O)N/N=C/c1ccc(C(=O)O)cc1`, with -1.57%. As for `COC(=O)c1cccc(NC(=O)/C=C/c2cccc([N+](=O)[O-])c2)c1`, the figure is -2.96%; as for `Cc1ccc(NC(C)C(=O)N/N=C/c2ccc([N+](=O)[O-])s2)cc1` (stereo not drawn), 75%; as for `O=C(/C=C/c1cccs1)Nc1ccc([N+](=O)[O-])cc1`, 4.49%. Take `Cc1cc(C)cc(NC(=O)/C=C/c2ccc([N+](=O)[O-])s2)c1`: the inhibition was 15.5%. Take `Cc1ccc(NC(=O)/C=C/c2cccs2)c([N+](=O)[O-])c1`: the inhibition was -6.44%. Turning to `COC(=O)c1cccc(NC(=O)/C=C/c2ccc([N+](=O)[O-])cc2)c1`, the inhibition is 3.4%.

As for `CCCC(c1nnnn1C(C)(C)C)N1CCN(Cc2ccccc2OC)CC1` (stereo not drawn), the inhibition is -3.31%.

Take `CCOC(=O)c1[nH]c(C)c(C(=O)NCc2cccnc2)c1C`: the inhibition was -1.85%.

Regarding `O=C(NCc1ccccn1)c1ccc(Cl)c(S(=O)(=O)Nc2ccccc2C(=O)NCc2ccccn2)c1`, the inhibition is -4.28%. For `CCN1CCN(C(=O)c2cn(CCOC)c(=O)c3c2c2ccccc2n3C)CC1`, the inhibition was 2.91%. For `O=C(CCC1CCCN(C(=O)c2ccsc2)C1)N1CCN(c2ccccn2)CC1` (stereo not drawn), the inhibition was -1.82%. As for `COc1cccc(OC)c1C(=O)NC(=S)Nc1ccc2c(c1)OCCO2`, the figure is 7.64%; as for `COC(=O)N/N=C/c1ccccc1`, 3.14%.

For `CC(C)(C)OC(=O)N1CCN(C(=O)Nc2ccc3c(c2)OCCO3)CC1`, the inhibition was 3.99%.

Take `CC(=O)NC(CCS(C)(=O)=O)C(=O)Nc1cc(Cl)ccc1Cl` (stereo not drawn): the inhibition is 4.83%. In the case of `COc1ccccc1NC(=O)CN1C(=O)NC(CC(C)C)C1=O` (stereo not drawn), the inhibition is -11.7%.
